Glyco luc inh – increase of ERlucT glycosylation luciferase signal, primary screen, N-linked glycosylation inhibitor project, D54 ERlucT cells, luminescence, set 2; D54 ERlucT glycosylation luciferase reporter, 24 h; percent of 100 nM tunicamycin response; reporter increase, % at 12.5 µM; hit rate 0.23% among 360,000; AID 588692, 2011;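 active = mean luciferase reporter signal, scaled so untreated is 0 and the glycosylation-blocking control 100, at or above a set limit in every replicate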;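 note: luciferase carries N-glycosylation sites so blocking glycosylation raises the light; 0% = median of neutral control wells and 100% = median of 100 nM tunicamycin wells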
DNA FID counter – compounds displacing fluorescent DNA intercalator, primary screen, artefact control for HCV NS3 helicase inhibitor project, biochemical, FID fluorescence; DNA fluorescent intercalator displacement; inhibition, % at 7.9 µM; hit rate 0.17% among 290,000; in the data active = inhibition above about 37%;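 note: 0% = vehicle and 100% = reference compound; higher means more ethidium bromide displaced from hairpin DNA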
RAD52 inh – RAD52 DNA annealing inhibitors, primary screen, biochemical, FRET, single point, set 2; DNA repair protein RAD52 homolog (Homo sapiens), P43351; recombinant RAD52 DNA annealing, FRET fluorescence; inhibition, % at 18.7 µM; hit rate 0.46% among 360,000;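 active = every replicate showing at least 50% inhibition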
Target sequence (P43351 whole entry, looked up): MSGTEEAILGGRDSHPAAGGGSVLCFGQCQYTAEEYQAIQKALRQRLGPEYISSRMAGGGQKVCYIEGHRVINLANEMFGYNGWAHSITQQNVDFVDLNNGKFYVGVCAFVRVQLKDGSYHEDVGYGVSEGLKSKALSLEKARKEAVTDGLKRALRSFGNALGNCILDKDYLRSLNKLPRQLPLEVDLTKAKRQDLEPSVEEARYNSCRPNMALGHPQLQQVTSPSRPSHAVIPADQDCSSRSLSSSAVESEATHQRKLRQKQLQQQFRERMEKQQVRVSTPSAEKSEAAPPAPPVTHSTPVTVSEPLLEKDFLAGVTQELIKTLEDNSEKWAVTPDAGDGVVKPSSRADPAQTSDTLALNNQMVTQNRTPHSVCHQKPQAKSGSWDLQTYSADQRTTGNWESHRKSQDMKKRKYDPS
miR122 inh – miR-122 Renilla sensor signal increase in Huh7, primary screen, miR-122 inhibitor project, cell-based, single point, plate reader; hit rate 0.3% among 340,000; activation (reporter increase), % at 12.5 µM; AID 602342, 2012; Huh7 miR-122 Renilla luciferase sensor, 48 h; neutral wells = 0, positive control = 100;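 active = mean replicate activation score at least 90 and every replicate individually at or above 90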;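 note: higher luciferase means less miR-122 activity so hits act as miR-122 inhibitors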
RAD54 inh – inhibitors of human RAD54 branch migration, primary screen, biochemical, fluorescence, single point; DNA repair and recombination protein RAD54-like (Homo sapiens), Q92698; RAD54 Holliday junction branch migration, FAM/BHQ fluorescence; inhibition, % at 10.4 µM; hit rate 0.14% among 360,000; AID 602329, 2012;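 active = mean normalized replicate activity at least 40 and at least half of replicates scoring 40 or more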;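 note: 0% = median of neutral control wells and 100% = median of positive control wells; inhibitors cause a drop in the FAM fluorescence signal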
NRP1-CendR mod – modulators of CendR peptide binding to NRP-1, primary screen, biochemical, fluorescence polarization, uHTS; hit rate 0.85% among 360,000; inhibition, % at 25 µM; FAM-RPARPAR peptide binding to NRP-1; Neuropilin-1 (Homo sapiens), O14786;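 active = inhibition or corrected inhibition above about 18%, plus a signal ratio from 0.5 to 1.5, limit read from the data, passing the limit was not always enough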
* marks the source's active call; other numbers are inactive results; [ ] = dose if it differs, or a comment. Compounds with a hit are over-represented: about 1.5% of the library has one in this group of screens.

What do the screens show for `C[C@@H](O)Cc1cn(CC(=O)NCCCCCCCCCCC(=O)N2CCNCC2)nn1`?
Glyco luc inh: -0.5; RAD52 inh: 20.4; miR122 inh: 2.3; RAD54 inh: 7.7; NRP1-CendR mod: 11.4

Results for COc1ccccc1N1CCN(CC(=O)c2ccc(F)cc2)CC1 ?
Glyco luc inh: 3.0; DNA FID counter: 12.1; RAD52 inh: -10.4; miR122 inh: 56.1; RAD54 inh: 2.1; NRP1-CendR mod: 0.6

How did O=S(=O)(NCC1CC1)c1cc(Cl)cc(Cl)c1 do in these assays?
Glyco luc inh: 0.5; DNA FID counter: -4.7; RAD52 inh: -4.6; RAD54 inh: -4.3; NRP1-CendR mod: -18.5

Results for CCN(CC)CC(=O)Nc1ccc(-c2nc3cc(NC(=O)CN(CC)CC)ccc3o2)cc1 ?
Glyco luc inh: -1.8; DNA FID counter: 21.6; miR122 inh: 2.1; RAD54 inh: 5.4; NRP1-CendR mod: 17.4*

How did COc1ccccc1OCC(=O)NNC(=O)CSC(=S)N1CCCC1 do in these assays?
Glyco luc inh: 2.4; RAD52 inh: -10.5; miR122 inh: 6.3; RAD54 inh: -2.3; NRP1-CendR mod: 23.6*

Results for C[C@@H]1CN([C@H](C)CO)C(=O)c2cccc(NC(=O)NC3CCCCC3)c2O[C@@H]1CN(C)C(=O)Nc1ccc2c(c1)OCO2 ?
RAD52 inh: 2.7; miR122 inh: -6.0[16.7 µM]; RAD54 inh: -4.8

What do the screens show for `CN(C)C(=O)C[C@@H]1CC[C@@H]2[C@H](COC[C@@H](O)CN2C(=O)c2ccncc2)O1`?
miR122 inh: -2.3[16.7 µM]; RAD54 inh: 3.9

What do the screens show for `CCOc1ccc(CCNC(=O)c2nccnc2C(=O)O)cc1OCC`?
Glyco luc inh: 0.7; DNA FID counter: 2.1; RAD52 inh: -10.4; miR122 inh: -8.6; RAD54 inh: 4.2; NRP1-CendR mod: 13.0

What do the screens show for `Cn1c(SCC(=O)C(C)(C)C)nnc1-c1ccc(F)cc1`?
Glyco luc inh: 1.4; DNA FID counter: -5.2; RAD52 inh: 3.1; miR122 inh: 2.3; NRP1-CendR mod: -1.5

Results for OCCCN=c1cc(-c2ccccc2)oc2ccc(Cl)cc12 ?
Glyco luc inh: 57.6*; DNA FID counter: -3.9; miR122 inh: 8.4; NRP1-CendR mod: -12.7

How did CCOC(=O)C(NC(=O)CC(C)C)(Nc1sc(C)c(CC)c1C#N)C(F)(F)F (configuration not stated) do in these assays?
Glyco luc inh: -5.7; DNA FID counter: -27.8; RAD52 inh: -3.9; NRP1-CendR mod: 23.8*

What do the screens show for `Cc1nn(-c2ccc(Cl)cc2)c(=O)c2ccccc12`?
Glyco luc inh: -1.4; DNA FID counter: -3.1; RAD52 inh: -1.3; NRP1-CendR mod: -26.7

What do the screens show for `COc1ccc(CN2CCOCC2)cc1OC`?
Glyco luc inh: 3.4; DNA FID counter: 3.0; miR122 inh: -2.2; RAD54 inh: -11.5; NRP1-CendR mod: 5.4

How did Cn1c(=O)n(C)c2cc(NC(=O)c3ccccc3)ccc21 do in these assays?
Glyco luc inh: 10.1; RAD52 inh: -2.4; miR122 inh: 0.0; RAD54 inh: -1.7; NRP1-CendR mod: -5.8

Results for CCN(CC)CCCNc1cc(C)c(C#N)c2nc3ccccc3n12 ?
Glyco luc inh: 42.8*; RAD52 inh: -3.7; miR122 inh: -2.4; RAD54 inh: 18.5; NRP1-CendR mod: -94.3

Results for CCCN(C)C[C@H]1Oc2cc(C3=CCCCC3)ccc2S(=O)(=O)N([C@H](C)CO)C[C@@H]1C ?
miR122 inh: 12.3[16.7 µM]

Results for CN1C(=O)c2cc(NC(=O)Cc3cccs3)ccc2OC[C@H]2O[C@@H](CC(=O)NCC3CC3)CC[C@H]21 ?
RAD52 inh: -0.2; miR122 inh: 2.2[16.7 µM]; RAD54 inh: 6.7

What do the screens show for `COc1ccccc1-c1ccc([C@H]2[C@@H](CO)N(C(C)=O)C23CN(C(C)=O)C3)cc1`?
RAD52 inh: -7.1

Results for O=[N+]([O-])c1ccc(Nc2nc(N/N=C/c3cccc(F)c3)nc(N3CCCC3)n2)cc1 ?
Glyco luc inh: -7.7; DNA FID counter: 0.8; RAD52 inh: -5.7; NRP1-CendR mod: 1.5

Results for CCN1C[C@@H]2[C@@H]3C(=O)N(Cc4ccccc4)C(=O)[C@@H]3[C@](CC)(C1=O)N2C(=O)c1ccc(C(F)(F)F)cc1 ?
Glyco luc inh: 0.4; RAD52 inh: -4.8; miR122 inh: 0.7; RAD54 inh: 2.7; NRP1-CendR mod: 29.6*

How did CN=c1sc(C(=O)Nc2cccc(Cl)c2)cc(=O)n1C do in these assays?
Glyco luc inh: 30.8*; DNA FID counter: 2.9; miR122 inh: -7.9; RAD54 inh: -32.4; NRP1-CendR mod: -4.8

Results for CC(C)n1c(/C=C/c2ccccc2)nc2ccccc21 ?
Glyco luc inh: 0.4; DNA FID counter: -11.8; miR122 inh: 192.0*; RAD54 inh: 5.6; NRP1-CendR mod: 5.7

What do the screens show for `CCN(CC)C(=O)CSc1nnc(-c2c[nH]c3ccccc23)o1`?
Glyco luc inh: -1.6; DNA FID counter: -19.2; RAD52 inh: -5.3; miR122 inh: -4.5; RAD54 inh: 5.2; NRP1-CendR mod: 31.3*

Results for O=C(/C=C/c1ccc(Br)cc1)c1ccc(NC2=NCCCS2)cc1 ?
Glyco luc inh: 14.5; DNA FID counter: 36.9*; RAD52 inh: 51.3*; NRP1-CendR mod: -12.9

How did COc1ccc(S(=O)(=O)Nc2cc(C)c(O)c(S(=O)(=O)c3ccccc3)c2)cc1 do in these assays?
Glyco luc inh: -1.4; DNA FID counter: -10.2; miR122 inh: 129.1*; RAD54 inh: 4.0; NRP1-CendR mod: 7.4

How did Cc1ccsc1C1Nc2ccc3ncccc3c2C2=C1C(=O)CC(C)(C)C2 (configuration not stated) do in these assays?
Glyco luc inh: 11.5; DNA FID counter: -17.4; miR122 inh: 95.3*; RAD54 inh: -0.2; NRP1-CendR mod: -2.1

Results for COc1ccc2c3c([nH]c2c1)[C@@H](CO)NCC31CCN(C(=O)Nc2ccc(F)cc2)CC1 ?
RAD52 inh: 10.1

What do the screens show for `OC[C@H]1[C@H](c2ccc(/C=C/c3ccccc3)cc2)[C@@H]2CN(Cc3ccncc3)CCCCN12`?
RAD52 inh: 53.8*; miR122 inh: -5.0[16.7 µM]; RAD54 inh: -3.3

How did O=S1(=O)CCOCCN1Cc1ccccc1 do in these assays?
Glyco luc inh: 0.0; DNA FID counter: -2.4; RAD52 inh: 0.1; miR122 inh: -8.9; RAD54 inh: -6.1; NRP1-CendR mod: 15.0

How did COC(=O)CC1C(=O)NCCN1C(=S)Nc1ccc(F)cc1 (configuration not stated) do in these assays?
Glyco luc inh: 0.5; DNA FID counter: -2.5; RAD52 inh: -21.5; RAD54 inh: 2.4; NRP1-CendR mod: 36.1*

Bioassay records: PubChem, several laboratories
